Our source for the growth values is PubChem BioAssay (NCI).

Molecules are shown by their SMILES. About 83,000 compounds went through this panel and 20% of them were active in at least one assay; those are over-represented in the sample as a whole.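 Step 1: grow cells in 96-well plates. Step 2: add test compound at a single concentration. Step 3: incubate 48 h. Step 4: record percent growth.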 Values without a mark were called inactive. Active and inactive are the calls of the source. The calls were made as follows: active = growth percent below 10; inactive = the rest.

For this assay, the system named is HL-60(TB) leukemia. The assay is described as follows: NCI-60 one-dose screen, 48 h (100 = growth as untreated, 0 = no growth, -100 = all killed). Conditions: 10 µM unless noted.
Consider `O=S(=O)(NCCCNc1nccc(-c2[nH]c(-c3ccccc3)nc2-c2ccc(F)c(O)c2)n1)c1cccc(F)c1`, for which the growth is 95.7%.
The value for `COc1cc(OC)c(C2SCC(=O)N2Nc2ncnc3ccccc23)cc1OC` (stereo not given) was 103%; that for `CC(=O)c1cc(C(=O)N2c3ccccc3Sc3ccccc32)n2c1ccc1ccccc12` was 14%; that for `Oc1ccc(CSc2nnc(-c3ccncc3)o2)c2cccnc12` was 8.26% (active).
As for `COc1ccc(C2CC(c3cccc(OCCCCOc4cccc(C5=NOC(c6ccc(OC)cc6)C5)c4)c3)=NO2)cc1` (stereo not given), the growth was 89.6%.
Regarding `Cc1occc1-c1nc2s/c(=C\c3cn(-c4ccccc4)nc3-c3ccccc3)c(=O)n2n1`, the growth is 102%.
For `CCCSc1nc(Nc2ccc(/C(C)=N\NC(N)=S)cc2)c(C#N)c(-c2ccc(OC)cc2)n1`, the growth is 74%.
For the compound `C#CCN(C)CCCOc1ccc(NCc2ccc(C(=O)NO)cc2)cc1Cl`, the growth was 12%.
The value for `Cc1nn(-c2ccccc2)c2ncnc(N/N=C/c3ccccc3O)c12` was -7.88% (active).
The value for `COc1cccc(N2CCN(c3ncnc4c3[nH]c3ccc(F)cc34)C[C@@H]2C)c1` was -38.8% (active); that for `CCC(CC)n1c(=O)c(SC2=NC3C(NN2)N(CC)C(=O)N3CC)c(C(=O)O)c2ccccc21` (stereo not given) was 0.469% (active); that for `Clc1ccc2c(NCCCN3CCOCC3)c3oc4ccccc4c3nc2c1` was 37.9%.
The value for `CC(=O)NC(C)(C)C(=O)N[C@@H](C)C(=O)NC(C)(C)C(=O)N[C@@H](C)C(=O)NC(C)(C)C(=O)N[C@@H](C)C(=O)N[C@@H](CCC(N)=O)C(=O)NC(C)(C)C(=O)N[C@H](C(=O)NC(C)(C)C(=O)NCC(=O)N[C@@H](CC(C)C)C(=O)NC(C)(C)C(=O)N1CCC[C@H]1C(=O)N[C@H](C(=O)NC(C)(C)C(=O)NC(C)(C)C(=O)N[C@@H](CCC(N)=O)C(=O)N[C@@H](CCC(N)=O)C(=O)N[C@H](CO)CC1CCCCC1)C(C)C)C(C)C` was 10.3% [5 µM].
Take `C#C[C@]1(O)CC[C@H]2[C@@H]3CC=C4c5sc(Nc6cccc(C)n6)nc5CC[C@]4(C)[C@H]3CC[C@@]21C`: the growth was -8.95% (active).
Regarding `CC(=O)O[C@@H]1C(=O)N(c2cnccn2)[C@H]1c1ccccc1[N+](=O)[O-]`, the growth is -30.4% (active).
For the compound `Cn1c2nc3ccccc3c-2cc2ccccc21`, the growth was 41.6%.
For the compound `Brc1ccc(-c2cc(-c3ccc4c(c3)OCCO4)n[nH]2)s1`, the growth is 3.16% (active).
As to `CN1CCN(Cc2ccc(NC(=O)c3cncc(C#Cc4cnc5ccc(N6CCN(C)CC6)nn45)c3)cc2C(F)(F)F)CC1`, the growth is -31.5% (active).
The value for `O=C(CSc1ccc(-c2nc3ccccc3[nH]2)cn1)N1CCN(c2ccccc2F)CC1` was 64.6%.
As to `CNC(=O)c1cc(-c2ccc(NC(=S)Nc3cc(C(F)(F)F)cc(C(F)(F)F)c3)cc2)nc2cccnc12`, the growth was 121%.
The same measure for `CCC(=O)Nc1cc(Nc2cc(NC3CC3)n3ncc(C#N)c3n2)ccc1C`: 5.84% (active); for `CN(C)c1cccc2c(S(=O)(=O)Nc3cccc(-c4csc(NC(=O)CCCCCN5CCN(CCO)CC5)n4)c3)cccc12`: 74.8%; for `CNC(=O)c1cc(Oc2ccc3nc(NC(=O)c4ccc(CN5CCCN(C)CC5)c(C(F)(F)F)c4)sc3c2)ccn1`: -65.2% (active).
For `COc1cc(C(C)=C(c2ccc(OCCN(C)C)cc2)c2ccc(OCCN(C)C)cc2)ccc1F`, the growth was 105%.
As for `CCOC(=O)c1c(Nc2ccccc2)nn2c(-c3ccccc3)ccnc12`, the growth was 80.7%.
Take `CN1C(=O)N(c2ccccc2)C2N=C(N/N=C/c3ccccc3)SC21` (stereo not given): the growth is -6.56% (active).
As for `CC(Nc1ncnc2ccc(-c3cnc4cnccn34)cc12)c1ccccc1` (stereo not given), the growth was 52.4%.
The value for `CC(=O)c1ccc(NC(=O)COc2ccc(C3SCC(=O)N3c3ccc(Br)cc3)cc2)cc1` (stereo not given) was 96.7%; that for `CC/C(=C/c1c(O)cccc1OC)c1ccc2c(OC)cccc2[o+]1` was 106%.
The value for `O=C(CSc1nnc(-c2ccc3nc(-c4ccc(Cl)cc4)[nH]c3c2)o1)Nc1ccc(C(=O)/C=C/c2ccc(Cl)cc2)cc1` was 86%; that for `CC(=O)Nc1cc(N2CCOCC2)c2nc(NC(=O)c3[nH]c(C)c(Cl)c3Cl)sc2c1` was 82.9%.
The same measure for `C=C(C=O)[C@@H]1CC[C@]2(C)[C@H](CC=C3[C@H]4[C@@H](C)[C@H](C)CC[C@]4(C(=O)OC)CC[C@]32C)[C@@]1(C)CCC#N`: -25.2% (active); for `Nc1cc(-c2c[nH]c3ccc(Cl)cc23)nc2cc(-c3c[nH]c4ccc(Cl)cc34)nn12`: 43.9%; for `C#CCOC(=O)[C@@H]1CCCN1CC#C`: 85.3%.
As to `CCCCCc1ccc(S(=O)(=O)Nc2cc(-c3csc(NC(=O)CN4CCN(C)CC4)n3)ccc2OC)cc1`, the growth is -52.4% (active).
The same measure for `CCOC(=O)c1ccc(N/C=C/C(=O)c2ccccc2)cc1`: 84.3%; for `O=C(Cn1c(-c2ccccc2)nc2cc(Cl)c(Cl)cc21)N=Nc1c(O)[nH]c2ccc(Cl)cc12`: 92.1%.
The same measure for `COc1cc2oc(-c3cccc(NC(=O)c4cc(NC(=O)[C@H](C)N)ccc4Cl)c3)cc(=O)c2c(OC)c1OC`: 97.2%.
The value for `CC(C)C[C@@H]1N[C@@]2(C(=O)Nc3ccccc32)[C@@H](c2ccc(F)cc2)[C@@H]1C(=O)c1ccc(O)cc1` was 105%; that for `COc1ccc(/C=N/NC(=O)c2c(N)nn(C)c2Nc2ccccc2)cc1Oc1ccccc1` was 100%.
